About 83,000 compounds went through this panel and 20% of them were active in at least one assay; those are over-represented in the sample as a whole.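 Each cell line was grown in a 96-well plate and treated with one concentration of compound for 48 hours. Values below 10 were considered active.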 The source made the active and inactive calls.

The first test deals with SK-MEL-2 melanoma. The test can be described thus: NCI-60 one-dose screen, 48 h (100 = growth as untreated, 0 = no growth, -100 = all killed). Conditions: 10 µM unless noted.
Take `O=S(=O)(Nc1cc(Cl)cc(Cl)c1)c1ccc(-c2cnc(C3CC3)o2)cc1`: the growth was 56.8% (inactive).
In the case of `CC(=O)Nc1ccc(NC(=O)Nc2cccc(-c3nc(-c4ccc(NC(=O)c5cccnc5)cc4Cl)no3)c2)cc1C(F)(F)F`, the growth is -68.5% (active).
Consider `O=C(Nc1cccc(-c2nc(-c3ccc(NC(=O)c4cccs4)cc3Cl)no2)c1)Nc1ccc(NC(=O)C2CC2)c(C(F)(F)F)c1`, for which the growth was -50.2% (active).
In the case of `CN1C(=O)N(C)C2Nn3c(s/c(=C\c4ccccn4)c3=O)=NC21` (centres undefined), the growth was 102% (inactive).

The test system of the next test is EKVX NSCLC. Described as above. The conditions noted are these: 10 µM unless noted.
In the case of `CCC(=O)Nc1ccc(-c2nc(-c3cccc(O)c3)c(-c3ccnc(Br)c3)[nH]2)cc1`, the growth was 88.4% (inactive).
As to `NC(=O)c1c(NC(=O)c2cccc(OC(F)(F)F)c2)sc2c1CCC(=O)C2`, the growth is 68.7% (inactive).
As for `COc1cc(C2=NN(C(C)=O)C(c3ccc(N4CCOCC4)cc3)C2)cc(OC)c1OC` (centres undefined), the growth is 101% (inactive).
For `CCC(=O)Nc1cc(Nc2cc(NC3CC3)n3ncc(C#N)c3n2)ccc1C`, the growth is 39.1% (inactive).
Consider `O=C(CSc1ccc(-c2nc3ccccc3[nH]2)cn1)N1CCN(c2ccccc2F)CC1`, for which the growth is 53.6% (inactive).
Regarding `NCCN1CCN(c2nc(-c3ccccc3)nc3nc(-c4ccccc4)oc23)CC1`, the growth is 2% (active).
With `CCN(CC)Cc1c(-c2cccc(OC(F)(F)F)c2)[nH]c2ccc(N3CCCC3)cc2c1=O`, the growth is 90.6% (inactive).
The same measure, in the same setting: then `C#C[C@]1(O)CC[C@H]2[C@@H]3CC=C4c5sc(-c6ccc(OC)cc6)nc5CC[C@]4(C)[C@H]3CC[C@@]21C`, with 76.8% (inactive); and `C#C[C@]1(O)CC[C@H]2[C@@H]3CC=C4c5sc(Nc6cc(OC)ccc6OC)nc5CC[C@]4(C)[C@H]3CC[C@@]21C`, with 42.9% (inactive); and `O=C(Nc1cccc(-c2nc(-c3ccc(NC(=O)c4cccnc4)cc3Cl)no2)c1)Nc1ccc(NC(=O)C2CC2)c(C(F)(F)F)c1`, with -28% (active).
Regarding `O=C(Nc1ccc(-c2nc(-c3cccc(O)c3)c(-c3ccnc(Br)c3)[nH]2)cc1)c1ccccc1`, the growth was 26.7% (inactive).
For `COc1ccccc1N1CCN(C2=NN=C(c3cccc(Cl)c3)c3ccccc3C2)CC1`, the growth is 40.9% (inactive).
The same measure, in the same setting: to `O=C(NNc1nc2cc(F)c(F)cc2n2cccc12)c1ncccn1` belongs 17.3% (inactive).
The same measure, in the same setting: then `O=C(CN1C(=O)CSC1=O)Nc1ccc(C(=O)/C=C/c2cc3ccccc3nc2Cl)cc1`, with 72.1% (inactive); and `O=C(C[n+]1ccnc2ccccc21)c1ccc(O)c(O)c1`, with 94.2% (inactive).
For `Cn1ccnc1C(=O)/C=C/c1ccc(C(=O)Nc2ccc(NC(=O)CCNC(=O)c3csc(Br)n3)cc2)cc1`, the growth was 69.9% (inactive).
For the compound `COc1ccc(Oc2ccc(C3CC(c4cc(OC)c(OC)c(OC)c4)=NN3C(C)=O)cc2)cc1` (centres undefined), the growth is 25.4% (inactive).
On to `O=C1/C(=C/c2ccccc2[N+](=O)[O-])Oc2ccc(O)cc21`, for which the growth is 69.8% (inactive).
Consider `O=c1c2ccccc2nc(COc2ccccc2)n1/N=C/C=C/c1ccccc1`, for which the growth is 86.2% (inactive).
The same measure, in the same setting: to `C#C[C@]1(O)CC[C@H]2[C@@H]3CC=C4c5sc(C6CC6)nc5CC[C@]4(C)[C@H]3CC[C@@]21C` belongs 80.1% (inactive).
In the case of `Cc1ccc(S(=O)(=O)N/N=C/c2cn(-c3ccc(F)cc3)nc2-c2ccc(S(C)(=O)=O)cc2)cc1`, the growth was 96.6% (inactive).
Still for that read-out and setting: then `C#C[C@]1(O)CC[C@H]2[C@@H]3CC=C4c5sc(-c6ccccn6)nc5CC[C@]4(C)[C@H]3CC[C@@]21C`, with 77.7% (inactive); and `CCOC(=O)c1c(NC(=O)c2cccc(C(F)(F)F)c2)sc2c(CN3CCN(C)CC3)c(O)ccc12`, with 70.4% (inactive).
Turning to `CCOC(=O)Nc1ccc(-c2nc(-c3cccc(O)c3)c(-c3ccnc(Br)c3)[nH]2)cc1`, the growth is 44.2% (inactive).
Regarding `COc1ccc(NS(=O)(=O)c2ccc(-c3cnc(C4CC4)o3)cc2)cc1Cl`, the growth was 38.2% (inactive).
Take `O=S(=O)(Nc1ccc(I)c(Cl)c1)c1ccc(-c2cnc(C3CC3)o2)cc1`: the growth is 42.5% (inactive).
With `O=S(=O)(Nc1ccc2c(c1)OC(F)(F)O2)c1ccc(-c2cnc(C3CC3)o2)cc1`, the growth was 58% (inactive).
For the compound `O=C(CN1CCN(c2cc(=O)n(-c3ccccc3)c3ccccc23)CC1)Nc1ccc([N+](=O)[O-])cc1`, the growth was 88.7% (inactive).
Regarding `CN(c1ccc(Cl)cc1)S(=O)(=O)c1ccc(-c2cnc(C3CC3)o2)cc1`, the growth is 47% (inactive).
`O=C(/C=C/c1cn(-c2ccccc2)nc1-c1ccc(Cl)cc1)c1cc2ccccc2oc1=O`: the growth was 79.8% (inactive).

These data come from PubChem BioAssay (NCI).
